# Results from PubChem BioAssay AID1259416 (Broad Institute, 2018).
# “And” between values parts separate entries of the source, which are not always exact repeats. Identical values can stand only once. Hit rate of the full screen: of about 69,000 compounds, about 2,600 (3.8%) were called active. Rule as the data show it: active = activity change below about -70% (passing the limit was not always enough); inconclusive = no clear call, values can overlap the other calls. Many of the other results were omitted from the sample, so actives are more common in it than they were. Some compounds were tested as several samples or in several runs, with calls that do not always agree.
# Assay: inhibitors of Toxoplasma growth in IFN-γ-primed hosts – cell-based, primary screen (AID 1259416);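 also: host cells are HeLa cells infected with Toxoplasma gondii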
# Details: Toxoplasma gondii growth in IFN-gamma-treated host cells; stronger effect = lower value; concentration not given here
row,SMILES,"activity change, negative = inhibition"
1,CC(C)CN1C(=O)N(C2Cc3ccccc3C2)C(=O)C12CCN(Cc1nc3ccccc3n1C)CC2,-8.38% (inactive)
2,C[C@H](CO)N1C[C@H](C)[C@@H](CN(C)S(=O)(=O)c2ccc([N+](=O)[O-])cc2)OCc2ccccc2-c2c(n(C)c3ccccc23)C1=O,-73.3% (active)
3,Cc1ccc(O)c(CCc2ccccc2)n1,8.51% (inactive) and 1.67% (inactive)
4,Cn1c(=O)c(-c2nc(-c3cccs3)no2)c(O)c2ccccc21,67.9% (inactive)
5,COc1ccc(CCCOC(Cn2ccnc2)c2ccc(OC)cc2)cc1 (stereo not drawn),-83.3% (active)
6,CCOC(=O)c1c(C(F)(F)F)cc(-c2ccccc2)nc1C,12.4% (inactive)
7,C[C@H]1CN([C@@H](C)CO)C(=O)CCCn2cc(nn2)CO[C@@H]1CN(C)S(=O)(=O)c1cccc(C#N)c1,24.6% (inactive)
8,CC(=O)N1CC(=O)N(c2cnn(C)c2)CC12CCN(C(=O)c1cnc(C)cn1)C2 (stereo not drawn),8.89% (inactive)
9,COCc1ncc(CN2CCC(Cc3cccc(C(=O)O)c3)C2)cn1 (stereo not drawn),3.4% (inactive)
10,Fc1ccc2c(c1)C(c1cccnc1)=NNC(c1cccs1)=N2,-8.32% (inactive)
11,COc1ccc(NC(=O)N2CCc3nc(-c4ccccc4)sc3C2)cc1OC,32.4% (inactive)
12,COc1ccc2c(c1)NC1(CCN(S(=O)(=O)c3ccc(F)c(Cl)c3)CC1)c1cccn1-2,11.3% (inactive)
13,CCc1ccc(NC(=O)c2c(O)c3cccnc3n(-c3ccccc3)c2=O)cc1,86% (inactive)
14,CS(=O)(=O)N1CCCC1c1cccc(Nc2nccs2)n1 (stereo not drawn),-21.8% (inactive)
15,Cc1ccc(C)c(-c2coc(-c3ccc(NC(=O)Cc4cccs4)cc3)n2)c1,7.55% (inactive)
16,O=C(Oc1ccc(Cl)cc1)c1snnc1-c1ccccc1,-78% (active)
17,CCOC(=O)N1CCC(NCc2ccccc2-n2ccnc2C)CC1,4.98% (inactive)
18,Cc1cc(C(=O)N2CCC3(CC2)CNC(=O)O3)c2ccc(F)cc2n1,0.544% (inactive)
19,COCC(=O)Nc1ccc(-c2nc(Cn3nc(C)cc3C)c(C)o2)cc1,-41.3% (inactive)
20,C/C=C/c1ccccc1[C@@H]1[C@@H](C#N)N(c2nc(CC)cs2)[C@@H]1CO,1.59% (inactive)
21,O=C(/C=C/c1ccc(CN(CCO)CCc2c[nH]c3ccccc23)cc1)NO,-85.7% (active)
22,Nc1cc(N2C[C@H]3CC=CC[C@H]3C2)nc(N2CCOCC2)n1,14.9% (inactive)

row,SMILES,"activity change, negative = inhibition"
1,CN1CCN([C@H]2CN(Cc3ncc[nH]3)C[C@@H]2O)CC1,28% (inactive)
2,O=C(CCC1(c2ccccc2)NC(=O)NC1=O)Nc1ccc(N2CCCCC2)c(F)c1 (stereo not drawn),-25.7% (inactive)
3,Cc1ccc(C(=O)N2CC[C@H]3[C@@H]2CCN3c2nncs2)o1,17.4% (inactive)
4,Cc1nc(C)c(S(=O)(=O)NC(CCN2CCOCC2)c2ccccc2)s1 (stereo not drawn),12.7% (inactive)
5,C[C@@H]1CN([C@H](C)CO)C(=O)c2cccc(NC(=O)NC3CCCCC3)c2O[C@H]1CN(C)Cc1ccc(C(F)(F)F)cc1,-74.3% (active)
6,Cc1cccc(C)c1NC(=O)c1nnn(Cc2nc(-c3ccccc3)oc2C)c1C,-62.3% (inactive)
7,CC(=O)N1CCn2c(-c3cnn(C)c3)cnc2C12CCN(S(=O)(=O)C1CC1)CC2,7.11% (inactive)
8,COc1cccc(-c2cn[nH]c2C2CCCN2S(=O)(=O)c2ccc(Cl)cc2)c1 (stereo not drawn),-31.9% (inactive)
9,COCC1CCN(c2nc(C(C)(C)C)nc3c2cnn3C)C1 (stereo not drawn),-12.1% (inactive)
10,CN(C)c1ncccc1CNC(=O)c1cnc2c(c1)nnn2C,2.4% (inactive)
11,Cn1ccnc1-c1ccc(N2CCCC(OCc3cccnc3)C2)nn1 (stereo not drawn),-19% (inactive)
12,COCCn1cc(-c2nc(C(=O)NCCc3cccnc3)c3ccccn23)nc1C,-8.4% (inactive)
13,CCc1[nH]c2c(CNS(=O)(=O)N(C)C)cc(C)cc2c1C,-4.66% (inactive)
14,CN1CCO[C@@H]2CN(C(=O)CC3Cc4ccccc4C3)C[C@@H]2C1,112% (inactive)
15,Cc1ccsc1C(=O)N1CCC2(C1)CN(c1cccc(F)c1)C(=O)CN2C (stereo not drawn),-102% (active)
16,Cc1ncc(CN2CCC(Oc3cccc(C(=O)NCc4ccccc4)c3)CC2)s1,-28.1% (inactive)
17,CCCCc1ccc(S(N)(=O)=O)cc1,-51.9% (inactive)
18,c1ccc(N2CCN(N=C3c4ccccc4-c4ccccc43)CC2)nc1,-103% (active)
19,COC(=O)Nc1nc2ccc(Sc3ccccc3)cc2[nH]1,-69.1% (inactive) and 7.35% (inactive) and -78% (active)
20,Cc1ccc(-c2nnn(CC(=O)N(CC(=O)NC(C)(C)C)c3ccc(C(C)C)cc3)n2)o1,-40.3% (inactive)
21,Cc1ccc2cc(CN(c3ccc(C)c(C)c3)S(C)(=O)=O)c(=O)[nH]c2c1,-50.6% (inactive)
